The text below walks through data of PubChem BioAssay AID1626 (SRMLSC, 2009).

Broadly, the inhibition is the change of the read-out against control, counted positive when it falls.

SMILES strings stand for the structures. Screen size: about 220,000 compounds; about 2,000 (0.91%) were called active. Not shown: some 2% with an inconclusive outcome. These entries were drawn from the full list. Potency and affinity values are given separately. Values without a mark were called inactive. Cut-off read from the data, not from the text of the source: inconclusive = inhibition above about 80% without an active follow-up result; inactive = below that; test concentration not stated here.

The assay in a line: M. tuberculosis H37Rv growth inhibitors, H37Rv strain (AID 1626).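 Note: bacteria incubated seven days before Alamar blue readout; 0% = bacteria only wells and 100% = bacteria with antibiotic wells.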 The conditions noted are these: hits give high values, concentration not given here.
Turning to `CS(=O)(=O)c1ccc2nc(NC(=O)C3CCCO3)sc2c1` (configuration not stated), the inhibition is -7.03%.

In the case of `CCN(Cc1cc(=O)n2ccsc2n1)Cc1nc2ccccc2c(=O)[nH]1`, the inhibition was -0.5%.

With `CCN(Cc1nc2ccccc2c(=O)[nH]1)Cc1nc2cc(OC)c(OC)cc2c(=O)[nH]1`, the inhibition is -5.3%.

Take `CSc1ccc(CN(C)Cc2nc3ccccc3c(=O)[nH]2)cc1`: the inhibition was -5.14%.

Regarding `COc1cc2nc(CN(C)Cc3nc4ccccc4c(=O)[nH]3)[nH]c(=O)c2cc1OC`, the inhibition was -3.41%.

For `Cc1nn(CC(=O)NC(C)c2ccccc2)c(=O)c2ccccc12` (configuration not stated), the inhibition was -2.29%.

Regarding `CC1Cc2ccccc2N1C(=O)CSc1nc2c(c(=O)n(C)c(=O)n2C)n1Cc1ccc(F)cc1` (configuration not stated), the inhibition is -3.29%.

Turning to `COCCn1c(NC(=S)NC(=O)C23CC4CC(CC(C4)C2)C3)cc(=O)[nH]c1=O`, the inhibition was -0.61%.

Take `COC(=O)c1cccc(-n2c(CCC(=O)O)ccc2-c2cccs2)c1`: the inhibition is 6.42%.

`CCN(CC)c1ccc(N=Cc2ccccc2[N+](=O)[O-])cc1`: the inhibition was 15.5%.

As to `CN(/N=C/c1ccc([N+](=O)[O-])o1)c1ccccc1`, the inhibition was 1.22%.

In the case of `COc1cccc(CC2(CO)CCCN(C/C=C/c3ccccc3OC)C2)c1` (configuration not stated), the inhibition is 39.9%.

With `COc1ccc(/C=C/CN2CCCC(CO)(Cc3cccc(Cl)c3)C2)cc1` (configuration not stated), the inhibition was 2.62%.

`NC(=S)NC1CC2C=CC1C2` (configuration not stated): the inhibition was -6.06%.

For the compound `CN1CCN(S(=O)(=O)c2cccc(C(=O)Nc3nccs3)c2)CC1`, the inhibition was -4.26%.

In the case of `O=C1NC(=O)/C(=C/c2cccc(O)c2)N1`, the inhibition was 8.98%.

As for `O=C(Cc1ccccc1)Nc1ccc(SC(F)F)cc1`, the inhibition is 1.19%.

Consider `O=C(COC(=O)Cc1ccccc1F)Nc1ccc(SC(F)F)cc1`, for which the inhibition was 91.8%.

On to `O=C(O)CC/C(=N/NC(=O)c1cccs1)c1ccccc1`, for which the inhibition was 7.05%.

Regarding `COc1ccc(C[C@H]2CN3C(=NC[C@@H]3C)N2CCNC(=O)CCC2CCCCC2)cc1`, the inhibition is -3.39%.

As to `COc1ccc(C[C@H]2CN3C(=NC[C@H]3C)N2CCNC(=O)CCC2CCCCC2)cc1`, the inhibition was -3.43%.

On to `O=C(CCC1CCCCC1)NCCN1C2=NC[C@@H](Cc3ccccc3)N2C[C@H]1Cc1ccc(O)cc1`, for which the inhibition is 39.5%.

For the compound `O=C(CCC1CCCCC1)NCCN1C2=NC[C@H](Cc3ccccc3)N2C[C@H]1Cc1ccc(O)cc1`, the inhibition is 9.81%.

With `NC(=O)c1nn(-c2ccccc2)nc1NC(=O)Cn1nnc(-c2ccccc2)n1`, the inhibition was 9.3%.

Regarding `Cc1ccc(CS(=O)(=O)Cc2ccc(C(=O)NCc3cccs3)o2)cc1`, the inhibition was 3.64%.

Consider `CC(C)c1cccc(C(C)C)c1OCCCCN1CCCC1`, for which the inhibition was 10.1%.

Turning to `O=C(CCn1cccc1)N1CCc2ccccc21`, the inhibition is 6.64%.

As for `CCOC(=O)c1ccccc1NC(=O)COC(=O)C1=COCCO1`, the inhibition was 71.3%.

With `CC(C)(C)c1ccc(NC(=O)COC(=O)C2=COCCO2)cc1`, the inhibition is 74%.

Take `CC(C)c1ccc(NC(=O)COC(=O)C2=COCCO2)cc1`: the inhibition was 78.6%.

Consider `Cc1ccc(NC(=O)COC(=O)C2=COCCO2)cc1`, for which the inhibition was 60.1%.

Turning to `NS(=O)(=O)c1ccc(NS(=O)(=O)c2ccc(NC(=S)Nc3ccccc3)cc2)cc1`, the inhibition is 7.44%.

In the case of `CC(=O)C1=C(C)NC(=O)CC1c1ccc(F)cc1` (configuration not stated), the inhibition is -1.68%.

As to `COc1cc([N+](=O)[O-])ccc1NC(=O)/C=C\C(=O)O`, the inhibition is 2.65%.

For the compound `COc1ccc(CC(=O)Nc2ccccc2N2CCCCC2)cc1OC`, the inhibition was 6.94%.

For the compound `Cn1cnnc1-c1cccc(NC(=O)c2cc(F)c(F)cc2Cl)c1`, the inhibition is -5.29%.

Turning to `O=C(NC1CCCC1)C(c1ccccc1)N(Cc1ccco1)C(=O)Cc1cccs1` (configuration not stated), the inhibition was 2.16%.

Consider `O=C(CCn1c(=O)[nH]c2ccccc2c1=O)Nc1ccccc1`, for which the inhibition was -7.56%.

Take `O=c1cc(C(F)F)oc2c1ccc1ccccc12`: the inhibition is 1.35%.

Take `O=c1cc(C(F)(F)F)oc2c1ccc1ccccc12`: the inhibition is -2.31%.

Consider `COc1ccc(C(=O)C2CCCN(C(=O)c3cccnc3SC)C2)c(C)c1` (configuration not stated), for which the inhibition was -5.65%.

Regarding `NS(=O)(=O)c1ccc(CCNCc2cccs2)cc1`, the inhibition was 1.78%.

In the case of `COc1ccc(NC(=O)c2ccco2)cc1N`, the inhibition is -14.7%.

Take `CCOC(=O)C1C(=O)CC(C)(O)C(C(=O)OCC)C1c1ccc(SC)cc1` (configuration not stated): the inhibition was 9.27%.

As for `COc1ccc(N2CSC3=C(C#N)C(c4cc(OC)ccc4OC)CC(=O)N3C2)c(OC)c1` (configuration not stated), the inhibition is -0.31%.

As to `CCc1ccc(N2CSC3=C(C#N)C(c4cccs4)CC(=O)N3C2)cc1` (configuration not stated), the inhibition is 22.1%.

Consider `COc1cccc(C2CC(=O)N3CN(c4cccc(Cl)c4C)CSC3=C2C#N)c1OC` (configuration not stated), for which the inhibition is -1.72%.

For `COc1ccc(N2CSC3=C(C#N)C(c4cc(OC)c(OC)cc4OC)CC(=O)N3C2)c(OC)c1` (configuration not stated), the inhibition was 15%.

Take `Cc1ccc(N2CSC3=C(C#N)C(c4cccs4)CC(=O)N3C2)cc1` (configuration not stated): the inhibition is 7.29%.

In the case of `COc1ccc(OC)c(C2CC(=O)N3CN(c4ccccc4)CSC3=C2C#N)c1` (configuration not stated), the inhibition was 0.68%.

For `CC(=O)OC(C)CS(=O)(=O)c1ccccc1` (configuration not stated), the inhibition is -4.77%.

For `CCN(c1cccc(C)c1)C(C(=O)Nc1ccc(OC)cc1)c1cc2c(cc1[N+](=O)[O-])OCO2` (configuration not stated), the inhibition was 1.06%.

As to `Cc1ccc(C(=O)Nc2cccnc2)cc1[N+](=O)[O-]`, the inhibition is -3.36%.

As for `CCc1nc(SCc2cccnc2)[nH]c(=O)c1C`, the inhibition is -4.49%.

For `COc1ccc(CN2C(=O)N(c3ccc(OC)cc3)C(=O)C2CC(=O)Nc2ccccc2)cc1` (configuration not stated), the inhibition was 6.5%.

Consider `CCCc1cc(=O)oc2c(CN3CCCC3)c(O)ccc12`, for which the inhibition was -6.61%.

For `CCCCN(C)C(=O)c1ccc(CS(=O)(=O)c2ccccc2C)o1`, the inhibition was -5.74%.

In the case of `COc1ccc(C2=Nc3ccc(C)cc3C(c3ccccc3)N2CC(=O)NN)cc1` (configuration not stated), the inhibition was -0.28%.

In the case of `COC(=O)CN1C(c2ccccc2)=Nc2ccc(Cl)cc2C1c1ccccc1` (configuration not stated), the inhibition was 0.35%.

`COC(=O)CN1C(c2ccc(Cl)cc2)=Nc2ccc(Cl)cc2C1c1ccccc1` (configuration not stated): the inhibition is 79.4%.

`NNC(=O)CN1C(c2cccc(Cl)c2)=Nc2ccc(Br)cc2C1c1ccccc1` (configuration not stated): the inhibition is -2.26%.

For the compound `O=C1/C(=C/c2ccc(F)c(F)c2)CSc2sccc21`, the inhibition was 12.2%.

With `CCCCNS(=O)(=O)c1ccc2nc(-c3cccs3)cc(C(=O)NCC(OC)OC)c2c1`, the inhibition was 3.68%.

For `COC(=O)c1ccc(Cl)c(NC(=O)NC23CC4CC(CC(C4)C2)C3)c1`, the inhibition was 2.38%.

As for `COc1ccc(NC(=O)NC23CC4CC(CC(C4)C2)C3)cc1OC`, the inhibition was 25.7%.

For the compound `CCOc1ccc(NC(=O)Nc2ccc(NC(C)=O)cc2)cc1`, the inhibition was -1.52%.

For the compound `COC(=O)c1cccc(NC(=O)Nc2ccc(Cl)c(Cl)c2)c1`, the inhibition is 51.3%.

For the compound `CCCc1cc(=O)oc2cc(C)cc(OCC(=O)O)c12`, the inhibition is -0.53%.

On to `COC(CNC(=O)c1cc(-c2ccncc2)nc2ccc(S(=O)(=O)N3CCOCC3)cc12)OC`, for which the inhibition was -0.15%.

With `CN(C)CCc1nn[nH]n1`, the inhibition is -3.39%.

In the case of `COc1cc(NC(=O)c2ccc(F)cc2)c(OC)cc1Cl`, the inhibition is 6.81%.

As for `COc1ccc(NC(=O)c2c(F)c(F)c(F)c(F)c2F)cc1Cl`, the inhibition was 0.77%.

As to `COc1ccc(Nc2nc(N)nc(CN3CCN(c4ccc(F)cc4)CC3)n2)cc1`, the inhibition was 2.63%.

As for `COc1ccccc1N1CCN(Cc2nc(N)nc(Nc3ccc(C)cc3)n2)CC1`, the inhibition was 48.7%.

`COc1cccc(N2CCN(Cc3nc(N)nc(Nc4ccccc4)n3)CC2)c1`: the inhibition was 0.52%.

For `COc1ccccc1N1CCN(Cc2nc(N)nc(Nc3ccccc3)n2)CC1`, the inhibition was -1.85%.

As to `CCOC(=O)c1ccc(NC(=S)Nc2cccc(N)n2)cc1`, the inhibition is 59.5%.

As to `CCCNc1nc2c(c(=O)[nH]c(=O)n2C)n1Cc1cccc(Br)c1`, the inhibition was 1.4%.

For `CCOc1ccc(NC(=O)CN2C(=O)S/C(=C/c3cccn3C)C2=O)cc1`, the inhibition is 0.02%.

As for `CCC(C)NC(=O)CCNS(=O)(=O)c1ccc(Br)cc1` (configuration not stated), the inhibition was -4.65%.

On to `CCn1nccc1C(=O)Nc1nccs1`, for which the inhibition is -3.43%.

With `NS(=O)(=O)c1cccnc1Nc1cccc(C(F)(F)F)c1`, the inhibition was 3.67%.

On to `c1ccc(Oc2nc(-c3cccnc3)nc3ccccc23)cc1`, for which the inhibition is 8.16%.

On to `Cc1ccc(Oc2nc(-c3cccnc3)nc3ccccc23)c([N+](=O)[O-])n1`, for which the inhibition was 7.05%.

With `CCCC(=O)Nc1cc(C(=O)O)ccc1Sc1ccc(C)cc1`, the inhibition is -4.31%.

For `COC(=O)CCC(=O)NC(=S)Nc1cc(Cl)ccc1Cl`, the inhibition was -5.76%.

With `O=C(CSCc1ccccc1)Nc1ccc2c(c1)C(=O)NC2=O`, the inhibition is -3.24%.

For `N#C/C(=C\c1ccc([N+](=O)[O-])cc1)c1ccccn1`, the inhibition is 7.55%.

On to `NC(CO)(CO)COCc1ccccc1`, for which the inhibition was 5.19%.

`Cc1ccc(C(=O)/C=C/C(=O)O)cc1`: the inhibition was 1.06%.

As for `O=C(O)/C=C/c1ccccc1[N+](=O)[O-]`, the inhibition was -15.1%.

With `O=C(/C=C/c1ccccc1[N+](=O)[O-])c1ccc(F)cc1`, the inhibition was 49.5%.

On to `Cc1ccc(C(=O)/C=C/c2ccc(-c3ccc(C)cc3)o2)cc1`, for which the inhibition was 88.2%.

As for `Cc1ccc(/C=C/C(=O)c2ccc(C)cc2)cc1`, the inhibition is 3.08%.

For `Cc1ccc(C(=O)/C=C\NCc2ccccc2)cc1`, the inhibition is 2.13%.

Regarding `Cc1ccc(/C=C/C(=O)c2ccccc2)cc1`, the inhibition is 10.3%.

In the case of `O=C(/C=C/c1ccc(-c2ccccc2)o1)c1ccccc1`, the inhibition was 12.6%.
